Screening results from PubChem.
Rab9 prom act = activators of Rab9 promoter | 320,000 tested, 2.8% active | Huh7 Rab9 promoter-luciferase reporter, luminescence, 24 h | Potency, µM (highest dose often 9.22 µM), for inactives: at the highest dose activation, negative = inhibition, usual class: activators; further: % of control where 0% means no effect; nearly all actives have a fitted effect of over 60% in size
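Promoter activation is measured as luciferase luminescence in Huh7 cells stably transfected with a Rab9 promoter–luciferase construct, following 24 h compound exposure at 37 °C and 10 min reagent incubation at ambient temperature.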
FLuc counter = counter-screen for miR-21 project: firefly luciferase inhibitors or activators | P08659 | purified FLuc, Km substrates, luminescence inhibition | Potency, µM (doses to about 57.5 µM), inactives show top-dose activity change, negative = inhibition, hits mostly inhibitors | 360,000 tested, 6.9% active | AID 588342;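 further: plate controls were vehicle for no effect and reference inhibitor for full effect; nearly all actives have a fitted effect of over 55% in size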
Target sequence (P08659 whole entry, looked up): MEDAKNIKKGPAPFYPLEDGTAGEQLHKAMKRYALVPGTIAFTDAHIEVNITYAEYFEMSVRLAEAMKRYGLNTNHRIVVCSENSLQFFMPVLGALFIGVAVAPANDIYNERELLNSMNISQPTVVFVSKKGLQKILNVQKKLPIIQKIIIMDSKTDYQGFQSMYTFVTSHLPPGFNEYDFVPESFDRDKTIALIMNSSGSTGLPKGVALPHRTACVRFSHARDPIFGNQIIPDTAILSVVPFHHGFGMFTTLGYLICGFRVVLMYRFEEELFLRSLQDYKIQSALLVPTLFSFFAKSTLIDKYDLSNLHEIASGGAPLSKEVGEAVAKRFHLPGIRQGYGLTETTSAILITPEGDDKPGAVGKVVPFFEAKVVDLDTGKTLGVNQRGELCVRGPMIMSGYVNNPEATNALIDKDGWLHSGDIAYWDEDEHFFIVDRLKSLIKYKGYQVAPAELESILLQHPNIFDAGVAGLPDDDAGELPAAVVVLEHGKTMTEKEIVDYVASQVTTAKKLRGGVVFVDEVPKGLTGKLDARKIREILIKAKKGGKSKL
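Biochemical qHTS of compounds, final roughly 60 µM downward over six points, against 10 nM purified firefly luciferase using Km concentrations of substrates (10 uM D-luciferin, 10 uM ATP) in Tris acetate pH 7.5 buffer; luminescence output.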
ELG1 genotoxic = inducers of genotoxicity in HEK293T ELG1-luciferase cells; HEK293T ELG1-luciferase reporter, luminescence, 16 h; AID 504466; 330,000 tested, 1.3% active; Potency, µM (top dose mostly 46 µM), for inactives: top-dose activity change, positive = activation, hits mostly activators; further: % of control where 0% means no effect; nearly all actives have a fitted effect of over 60% in size
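Genotoxic stress is detected as increased luminescence from luciferase-tagged ELG1 in HEK293T cells, measured with ONE-Glo after a 16 hr treatment at 37 °C.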
ELG1 repair inh = inhibitors of ELG1-dependent DNA repair in HEK293T cells. Potency, µM (titrated, usually from 46.1 µM), for inactives: at the top dose activity change, negative = inhibition, most hits filed as inhibitors. 330,000 tested, 2.3% active. HEK293T ELG1-luciferase reporter, luminescence, 16 h; DNA damage induced by 5-fluorouridine; further: on the % scale 0 is the no-effect control and ±100 the full control effect; nearly all actives have a fitted effect of over 55% in size
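Overnight (16 hr) co-exposure of 2,000 cells/well to 5-fluorouridine and compound at 37 °C preceded detection. Luciferase was quantified via ONE-Glo luminescence; loss of signal denotes inhibition.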
SMN2 splice enh = SMN2 splice variant enhancement | HEK293 SMN2-luciferase splicing reporter, luminescence, 30-36 h | Potency, µM (titrated, usually from 46.1 µM), inactives show at the top dose activity change, positive = activation, hits mostly activators | 210,000 tested, 2.8% active; further: % of control where 0% means no effect; nearly all actives have a fitted effect of over 55% in size
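HEK293 cells carry an SMN2 […]–luciferase reporter in which exon 7 inclusion puts luciferase in frame. Cells were plated 10-12 h before compound addition, then incubated 30-36 h at 37C. ONE-Glo luminescence was read; sodium butyrate at 4.5 mM final served as control.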
NPC1 prom act = NPC1 promoter activation; Huh7 NPC1 promoter luciferase reporter, 24 h; Potency, µM (top dose mostly 9.22 µM), inactives show top-dose activation, most hits filed as activators; 320,000 tested, 2.4% active; AID 485313; further: % of control where 0% means no effect; nearly all actives have a fitted effect of over 60% in size
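Luminescence from an NPC1 promoter-driven luciferase reporter in stably transfected Huh7 cells was measured after 24 h compound treatment at 37 °C, followed by 10 min ambient incubation with luciferase detection reagent.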
* hit, by the source's call; ? = inconclusive; . = no result given; [ ] = dose if it differs, or a comment. Compounds with a hit are over-represented: about 9.4% of the library has one in this group of screens. The call rests on the fitted dose curve; in most records, active means well fitted curve in the direction sought with a large enough effect; inconclusive means small, poorly fitted or top-dose-only effect, or another doubt; inactive means no such curve, though single readings can be large; an effect the other way counts as inactive or inconclusive. Potency means the concentration at half of the fitted maximal effect.

SMILES	Rab9 prom act	FLuc counter	ELG1 genotoxic	ELG1 repair inh	SMN2 splice enh	NPC1 prom act
O=C(N/N=C/c1ccccc1[N+](=O)[O-])c1cccs1	2.51µM*	6.75µM*	?	?	.	?
CCN(CC)C(=O)[C@H]1C[C@H](CC(=O)NCc2ccco2)C(=O)N2CCc3c([nH]c4cc(-c5ccco5)ccc34)[C@]12C	.	.	-3.0%	18.3µM*	.	.
CC1CCN(C(=O)c2scc3c2OCCO3)CC1	-3.8%	1.3%	-11.9%	18.4µM*	-19.5%	1.9%
CCc1nn(CC(=O)N(CC)Cc2ccccc2)c(=O)c2cc3occc3n12	.	-7.9%	.	.	-3.0%	.
CCc1ccccc1NC(=O)CSc1ncc2c(n1)-c1ccccc1N(Cc1ccc(C)cc1)S2(=O)=O	.	-1.6%	.	.	.	.
O=C(OCc1ccccc1)N1CCOCCOCCN(C(=O)OCc2ccccc2)CCOCCOCC1	3.5%	-2.6%	-7.9%	10µM*	.	-3.4%
Cc1ccc(CC(=O)Nc2nc3c(s2)CCCC3)cc1	7.5%	?	25.6%	?	.	9.3%
COC1=C/C(=C/c2c(N)n3cc(C)sc3nc2=O)C=CC1=O	0.0%	3.79µM*	2.3%	?	-6.3%	1.8%
COc1ccc(-c2nnc(SCC#CCO)o2)cc1OC	-0.5%	0.2%	4.5%	14.8%	-7.9%	-0.5%
O=C(NCc1ccccc1Cl)c1ccc2ccccc2n1	?	15.1µM*	?	?	.	?
Cc1cc(C)cc(OCc2cc(=O)n3c4c(sc3n2)CCCC4)c1	.	0.8%	.	.	-1.1%	.
Cc1c(-c2cccc(Cl)c2)nc2ccccc2c1C(=O)OCC(=O)Nc1ccc2c(c1)OCO2	-2.9%	-9.9%	-6.8%	18.4µM*	-12.3%	-0.3%
COc1ccc(N2CC(NC(=O)c3ccc(S(=O)(=O)N4CCOCC4)cc3)CC2=O)cc1OC (centres undefined)	.	-4.8%	.	.	.	.
COc1ccc(C(=O)CSc2ccc(-c3ccc(C)cc3)nn2)cc1	20.2%	10.7µM*	5.6%	?	14.1µM*	20.7%
CN(C)c1ccc(-c2nnn(Cc3ccccc3Br)n2)cc1	?	13.5µM*	?	22.3%	11.8%	?
CC1CCC2(CC1)NC(=O)N(CC(=O)Nc1cccc(C#N)c1)C2=O (centres undefined)	-3.0%	11.9%	-0.2%	7.9%	.	-0.3%
c1cn2c(NC3CCCC3)c(-c3ccc(N4CCOCC4)cc3)nc2cn1	?	2.13µM*	?	?	12.7%	?
COc1cc(OC)cc(C(=O)N2CCN(c3ccc(N4CCOCC4)nn3)CC2)c1	-30.4%	-4.1%	-3.1%	14.9%	.	-0.4%
O=C(O)c1ccc(/C=N/Nc2ccc(C(F)(F)F)cn2)cc1	?	4.78µM*	?	?	12.6µM*	0.398µM*
O=C(CN1C(=O)COc2ccc(S(=O)(=O)NC3CCCC3)cc21)NCc1ccccc1Cl	.	-4.6%	.	.	.	.
O=C(Nc1nc2cc3c(cc2s1)OCO3)C1=COCCO1	0.251µM*	0.19µM*	0.411µM*	?	0.501µM*	0.631µM*
Cc1cc(C)nc(N/N=C/c2cccc(Cl)c2)n1	26.6%	?	13.2%	?	?	10.4%
CCN1C(C(=O)c2ccccc2)=C(OC(=O)c2ccc(Cl)cc2)c2ccccc2S1(=O)=O	.	-0.7%	.	.	-30.4%	.
Cc1ccc(NC(=O)Cn2c(=O)n(CC3CCCO3)c(=O)c3ccccc32)cc1 (centres undefined)	.	-5.6%	.	.	5.7%	.
C/C(=N\Nc1nnc(-c2ccccc2)c(-c2ccccc2)n1)c1cccc([N+](=O)[O-])c1	-0.4%	13.5µM*	20.6µM*	?	8.0%	29.1%
SMILES	Rab9 prom act	FLuc counter	ELG1 genotoxic	ELG1 repair inh	SMN2 splice enh	NPC1 prom act
O=c1c2oc3nc4c(cc3c2ncn1CCCc1ccccc1)CCCC4	?	23.9µM*	14.1%	?	.	24.4%
CCN1C(=NCc2cc(OC)c(OC)c(OC)c2)N[C@@H](c2cccc(F)c2)C(C(=O)OC)=C1C	-8.4%	1.0%	.	.	.	-0.4%
COc1cccc(N2CC(NC(=O)c3cccc(OC)c3OC)CC2=O)c1 (centres undefined)	.	-4.1%	.	.	.	.
COc1ccc(C(=O)Nc2ccc(N3CCOCC3)cc2)cc1OC	10.1%	23.9µM*	16.1%	?	9.4%	22.8%
CCOc1cccc2sc(=NC(=O)c3ccco3)n(CC(=O)OC)c12	-2.6%	-9.0%	-11.8%	?	.	-4.0%
CCN(CC)C(=O)[C@H]1CC(CC(=O)NCC23CC4CC(CC(C4)C2)C3)C(=O)N2CCc3c([nH]c4ccc(OC)cc34)[C@]12C (some centres undefined)	.	.	-9.4%	23.1µM*	.	.
